Source: PubChem BioAssay
A selection: hits, their analogues and other compounds. The true share with any hit is near 2.3%.
CHRM1 PAM: human CHRM1 positive allosteric modulation; 0.088% of 360,000 active; P11229; AID 588819; CHO-K1 hM1, Fluo-8 calcium fluorescence, ACh EC20; 0% = ACh EC20, 100% = maximal ACh; activation, % at 3 µM; in the data active = activation above about 19%, passing the limit was not always enough
Target sequence (P11229 whole entry, looked up): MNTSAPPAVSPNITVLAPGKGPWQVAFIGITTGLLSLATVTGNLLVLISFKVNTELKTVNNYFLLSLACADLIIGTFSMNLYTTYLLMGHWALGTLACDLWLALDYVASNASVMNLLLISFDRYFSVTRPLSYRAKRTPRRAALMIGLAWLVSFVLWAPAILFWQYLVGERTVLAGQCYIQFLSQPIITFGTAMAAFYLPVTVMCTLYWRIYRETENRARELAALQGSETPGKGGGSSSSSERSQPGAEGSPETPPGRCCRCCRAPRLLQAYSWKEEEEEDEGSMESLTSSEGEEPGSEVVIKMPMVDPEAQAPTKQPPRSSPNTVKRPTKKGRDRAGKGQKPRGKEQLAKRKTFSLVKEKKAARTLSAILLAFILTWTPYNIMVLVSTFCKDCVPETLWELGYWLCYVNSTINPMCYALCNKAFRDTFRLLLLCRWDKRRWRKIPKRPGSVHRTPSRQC
CHO-K1 Ca PAM: counter-screen for M1 PAMs: effect in parental CHO-K1 cells; AID 602247; activation, % at 3 µM; 0.02% of 360,000 active; ATP EC20, Fluo-8 calcium fluorescence; 0% at ATP EC20, 100% at ATP max;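 active = activation above the run cutoff, the mean activation of all test compounds plus 3 SD, cut at about 40% in these data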;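 also: peak over basal fluorescence ratio in a 140 s read after ATP addition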
CHRM1 agonist: agonists of human M1 muscarinic receptor; P11229; CHO-K1 hM1, Fluo-8 calcium fluorescence, agonist mode; 0% DMSO, 100% acetylcholine EC100; activation, % at 3 µM; 0.33% of 360,000 active; AID 588814;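 active = activation above the run's mean compound activation plus 3 SD, cut at about 16% in these data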;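 also: peak over basal fluorescence ratio within a 140 s kinetic read after compound addition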
CHO-K1 Ca antag: counter-screen for M1 antagonists: effect in parental CHO-K1 cells | inhibition, % at 3 µM | AID 602250 | ATP-induced calcium, Fluo-8 fluorescence | 0.6% of 360,000 active;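 active = inhibition above a per-plate cutoff, the plate's mean sample inhibition plus 3 SD, cut at about 24% in these data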
CHRM1 antagonist: blocks human M1 muscarinic receptor; P11229; CHO-K1 hM1, Fluo-8 calcium fluorescence, ACh EC80 antagonist; inhibition, % at 3 µM; 1.3% of 360,000 active;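 active = percent inhibition above its own plate's cutoff, namely the mean of that plate's compound wells plus 3 SD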;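 also: peak over basal fluorescence ratio during 140 s after agonist addition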
CHO-K1 Ca ag: nonselective activator or artifact in parental CHO-K1 cells; Fluo-8 calcium fluorescence; scaled to maximal ATP response, vehicle zero; activation, % at 3 µM; AID 602248; 0.48% of 360,000 active; in the data active = activation above about 15%;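 also: untransfected CHO-K1 host cells lacking M1 receptor as counterscreen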
Numbers stand for hits; n = inactive.

SMILES	CHRM1 PAM	CHO-K1 Ca PAM	CHRM1 agonist	CHO-K1 Ca antag	CHRM1 antagonist	CHO-K1 Ca ag
O=C(NC1CC1)c1ccc(C2SCC(=O)N2Cc2ccccc2)cc1 (stereo not drawn)	n	n	n	n	n	n
CCOc1ccc(-c2cnc3n2CCC3)cc1	n	n	n	n	n	n
CCn1c(O)c(N=NC(=O)CNC(=O)c2cccnc2)c2ccccc21	n	n	n	n	n	n
O=C1C=CC(=Nc2ccc(F)cc2)O1	n	n	n	n	n	n
COc1cc(C(=O)NC(CCSC)C(=O)OCc2cc([N+](=O)[O-])cc3c2OCOC3)cc(OC)c1OC (stereo not drawn)	n	n	n	n	25.9	n
C[n+]1c(/C=C/c2ccc(O)cc2)ccc2ccccc21	n	n	n	n	n	n
Cc1cc(C)cc(NC(=S)N2C3CCCC2CC(NC(=O)C2CC2)C3)c1 (stereo not drawn)	n	n	n	n	27	n
CC1=CCC[C@@H]2[C@]3(CC/C(=C/CO)CO)CO[C@@]2(C1)[C@@H](O)C[C@H]3C	n	n	n	n	n	n
CCOC(=O)C1CCCN(c2c(C(=O)c3ccccc3)cnc3ccc(OC)cc23)C1 (stereo not drawn)	n	61.4	61.5	n	50.9	n
COc1ccc(-c2c[n+]3c4n2CCCCC4=C(c2ccc(Br)cc2)C3)cc1	n	n	n	n	35	n
CCCCc1cc(=O)oc2cc(OCC(=O)Nc3cccnc3)c(Cl)cc12	n	n	n	n	n	n
O=C(Nc1ccc(N2CCN(C(=O)c3ccccc3)CC2)cc1)c1ccc2c(c1)OCCO2	n	n	n	n	n	16
COc1ccc(N2CCN(C(=O)COC(=O)c3nc(Cl)ccc3Cl)CC2)cc1	n	n	n	n	n	n
COc1ccc(C(C)NC(=S)NCc2ccc(F)cc2)cc1OC (stereo not drawn)	n	n	n	n	n	n
O=C(c1ccc([N+](=O)[O-])o1)N1CCN(c2nc3c(F)cc(F)cc3s2)CC1	n	n	n	23.8	n	n
CC(=O)c1cccc(NC(=O)Nc2cccs2)c1	n	n	n	26	n	n
COC(=O)c1cc2c(ccn2-c2ccc(F)cc2)n1Cc1ccc(OC(C)=O)cc1	n	n	n	n	n	21
Cc1ccc(C)c(NC(=S)/C(=C(\[O-])c2ccc(Cl)s2)[n+]2ccccc2)c1	n	n	n	n	23.0	n
COC(CNC(=O)C1CC(=O)N(CCc2ccc(C)cc2)C1)OC (stereo not drawn)	n	n	n	n	n	n
CN(C)c1ccc(NC(=O)c2cccc(C(=O)Nc3ccc(N(C)C)cc3)n2)cc1	n	n	n	28	n	n
COc1ccc(C(=O)c2cn[nH]c2-c2cc(Cl)ccc2O)cc1	n	n	n	24.4	n	n
NC(=O)CCN1CCN(Cc2nc(C(c3ccccc3)c3ccccc3)no2)CC1	n	n	n	n	29	n
C=CCSc1nc2c(N)ncnc2n1C1OC(CO)C(O)C1O (stereo not drawn)	n	n	n	n	n	n
CCn1c(C)c(C(C)=O)c(N2CCN(C(c3ccccc3)c3ccccc3)CC2)nc1=S	n	n	n	n	54	n
O=C(COC(=O)/C=C/c1ccc(Cl)c(Cl)c1)NC1CCCC1	n	n	n	n	n	n
SMILES	CHRM1 PAM	CHO-K1 Ca PAM	CHRM1 agonist	CHO-K1 Ca antag	CHRM1 antagonist	CHO-K1 Ca ag
COc1ccc(OC)c(NC(=O)CSc2nncc(=O)n2N)c1	n	n	n	n	n	n
CC(=O)c1cccc(NC(=O)Cn2nc(-c3ccc(Cl)cc3)ccc2=O)c1	n	n	n	n	n	n
COc1ccc(Cc2nnc(NC(=O)c3ccc(F)cc3)s2)cc1OC	n	n	n	29	n	n
CN1CCN(S(=O)(=O)c2ccc3c(c2)C(C)(C)C(=O)N3C)CC1	n	n	n	25	n	n
NC(=O)c1c(NC(=O)CN2CCOCC2)sc2c1CCC2	25	n	18	n	n	n
COc1ccc(C#Cc2ccc3c(c2)O[C@@H](CN(C)C(=O)Nc2cccc(OC)c2)[C@H](C)CN([C@@H](C)CO)S3(=O)=O)cc1	n	n	n	n	n	n
CN(C)c1ccc(-c2csc(C(O)c3ccc(F)cc3)n2)cc1 (stereo not drawn)	n	n	18.0	n	n	23.0
CCOc1ccc(-n2nc3c(=O)n(CCN4CCCCC4)nc(C)c3c2C)cc1	n	n	n	n	30.5	n
CC(C)C[C@@H]1CN=C(N)N1C[C@@H]1CCCN1C[C@@H](C(C)C)N1C[C@@H](Cc2ccccc2)N(CCCC2CCCC2)C1=N	n	n	n	n	n	n
CCOC(=O)C1=C(COC(=O)/C=C/c2ccccc2F)NC(=O)NC1C (stereo not drawn)	n	n	n	n	27.0	n
CC(=NO)c1ccc2c(c1)C(=NO)c1ccccc1-2	n	n	n	n	n	n
COc1cc2c(cc1NC(=O)C(C)OC(=O)C1CC(=O)N(Cc3ccco3)C1)oc1ccccc12 (stereo not drawn)	n	n	n	28.5	n	n
CS(=O)(=O)N(CC(=O)NC1CCCC1)c1ccc2c(c1)OCCO2	n	n	n	n	35	n
Cc1ccc(NC(=O)CCCCCN2C(=O)[C@@H]3Cc4ccccc4CN3C2=O)c(C)c1	n	n	n	n	n	n
CC(=O)Nc1cccc(C(=O)/C=C/c2ccc(N(C)C)cc2)c1	n	n	113	44	55	87
CCC1CCCCN1CCCNC(=O)C1CCC(CNS(=O)(=O)c2c(C)cc(C)cc2C)CC1 (stereo not drawn)	n	n	n	24.5	62.7	n
COc1ccc2ccccc2c1C=NN1CCCCC1	n	n	21	n	n	n
COc1cc(CN2CC(=O)N(c3ccccc3Cl)C2=S)cc(OC)c1OC	n	n	n	n	34	19
COc1ccc(/C(N)=N/OC(=O)CCc2ccccc2)cc1OC	n	n	n	n	n	n
CN(C)CCOC(c1ccc(Cl)cc1)c1ccccn1 (stereo not drawn)	n	n	n	n	n	n
Cc1cc(C)cc(N2C(=O)C3CCCN3C2=S)c1 (stereo not drawn)	n	n	n	n	n	17.0
CCN(CC)CCSc1nc(O)c(-c2ccccc2)c(=O)n1-c1ccccc1	n	n	n	n	n	n
COc1ccc(CNC(=O)c2cccc3c(-c4cccnc4)coc23)cc1OC	n	n	n	27.7	33.9	15.2
CCN(c1cccc(C(F)(F)F)c1)S(=O)(=O)c1ccc2c(c1)CCN2C(=O)C1CC1	n	n	n	n	33.0	n
COc1ccc(-c2nc3c(c(SCC(=O)N4CCOCC4)n2)COC(C)(C)C3)cc1	n	n	n	29.9	n	n
Cc1sc2nc(CSCC(=O)NC3(C#N)CCCCC3)[nH]c(=O)c2c1C	n	n	n	n	n	n
Cc1cc(N2CCCC2)c(F)cc1/C=C\[N+](=O)[O-]	n	n	28	28	n	25
